The results in this text go back to PubChem BioAssay (NCI).

About 79,000 compounds went through this panel and 15% of them were active in at least one assay; those are over-represented in the sample as a whole. A number with no mark means an inactive call. Calls of active or inactive are those of the source. Rule as the data show it: active = growth inhibition above about 70%; inactive = the rest.

Test [1] is described as follows: NCI Yeast Anticancer Drug Screen. Data for the rad50 strain (AID 155).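 Also: 0% = growth of vehicle-only cultures of the same strain.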 The following applies: S. cerevisiae rad50 strain growth inhibition, hits give high values. A digest of the protocol: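 Yeast carrying a defined DNA repair defect were exposed to test compounds, and growth was compared with vehicle-treated controls to give percent inhibition.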
Test [2] can be described thus: NCI Yeast Anticancer Drug Screen. Data for the mec2-1 strain (AID 157). The following applies: S. cerevisiae mec2-1 strain, hits give high values. A digest of the protocol: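 Using mec2-1 yeast: add compound, measure growth, express inhibition versus vehicle-treated cultures.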
The nature of test [3]: NCI Yeast Anticancer Drug Screen. Data for the sgs1 mgt1 strain (AID 161).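 Also: 0% = growth of cultures given vehicle only.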 The following applies: S. cerevisiae sgs1 mgt1 strain, hits give high values. A digest of the protocol: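 Growth of a repair-deficient yeast mutant was monitored after compound treatment and expressed as inhibition relative to vehicle-treated cultures.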
A short description of test [4]: NCI Yeast Anticancer Drug Screen. Data for the cln2 rad14 strain (AID 165).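 Also: 0% = growth equal to vehicle treated cultures.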 The following applies: S. cerevisiae cln2 rad14 strain, hits give high values. A digest of the protocol: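 Yeast strain cln2 rad14, bearing defects in cell cycle control and DNA repair, serves as the test system; values reflect growth inhibition compared with vehicle.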
The nature of test [5]: NCI Yeast Anticancer Drug Screen. Data for the bub3 strain (AID 167). The note with it: S. cerevisiae bub3 mutant strain, hits give high values. In outline: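 Compounds were applied to a genetically altered yeast strain carrying a cell-cycle control defect. Growth inhibition was scored against vehicle-treated controls.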
A short description of test [6]: NCI Yeast Anticancer Drug Screen. Data for the mlh1 rad18 strain (AID 175). The note with it: S. cerevisiae mlh1 rad18 strain growth inhibition, hits give high values. A digest of the protocol: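 Steps: expose repair-defective yeast to compound; measure growth; express inhibition against vehicle-treated controls.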
Where [7] appears, read: at 5.0 µM (retest, dose inferred, filed as 0.5).
The mark [8] stands for this setting: at 50.0 µM (retest, dose inferred, filed as 5.0).

Consider `O=c1oc2c/c(=C\c3ccccc3)c(=O)c3cccc1c3-2`, for which the growth inhibition in test [1] (setting [7]) was -6%; in test [1] (setting [8]), 97% (active); in test [1] (at 50.0 µM) it was 84.4% (active); in test [2] (setting [7]), -2%; in test [2] (setting [8]), 95% (active); in test [2] (at 50.0 µM), 88.7% (active). In addition, the growth inhibition in test [3] (setting [7]) is 12%; in test [3] (setting [8]) it was 97% (active); in test [3] (at 50.0 µM), 81.2% (active); in test [4] (setting [7]), -7%; in test [4] (setting [8]), 96% (active); in test [4] (at 50.0 µM), 87.2% (active). The growth inhibition is -7% in test [5] (setting [7]); 96% (active) in test [5] (setting [8]); 86.7% (active) in test [5] (at 50.0 µM); 28% in test [6] (setting [7]); 96% (active) in test [6] (setting [8]); 78.7% (active) in test [6] (at 50.0 µM).

Regarding `O[Si](O)(c1ccccc1)c1ccccc1`, the growth inhibition is 13% in test [1] (setting [7]); 92% (active) in test [1] (setting [8]); 96.2% (active) in test [1] (at 50.0 µM); 7% in test [2] (setting [7]); 92% (active) in test [2] (setting [8]); 93% (active) in test [2] (at 50.0 µM). Also, the growth inhibition in test [3] (setting [7]) was 10%; in test [3] (setting [8]), 92% (active); in test [3] (at 50.0 µM), 95.8% (active); in test [4] (setting [7]), 0%; in test [4] (setting [8]) it was 88% (active); in test [4] (at 50.0 µM) it was 90.2% (active). Also, the growth inhibition in test [5] (setting [7]) was -2%; in test [5] (setting [8]), 94% (active); in test [5] (at 50.0 µM) it was 95.6% (active); in test [6] (setting [7]), 12%; in test [6] (setting [8]), 95% (active); in test [6] (at 50.0 µM), 95.8% (active).

As to `O=[N+]([O-])C(/C=C(\Cl)n1nnc2ccccc21)=C(/Cl)n1nnc2ccccc21`, the growth inhibition in test [1] (setting [7]) is 25%; in test [1] (setting [8]) it was 36%; in test [1] (at 50.0 µM) it was -1.95%; in test [2] (setting [7]) it was 17%; in test [2] (setting [8]) it was 18%; in test [2] (at 50.0 µM) it was -3.7%. For the same molecule, the growth inhibition in test [3] (setting [7]) was 13%; in test [3] (setting [8]), 26%; in test [3] (at 50.0 µM) it was 25.2%; in test [4] (setting [7]), 11%; in test [4] (setting [8]), 11%; in test [4] (at 50.0 µM), 13.4%. Also, the growth inhibition in test [5] (setting [7]) is 27%; in test [5] (setting [8]) it was 27%; in test [5] (at 50.0 µM) it was 14.4%; in test [6] (setting [7]), 22%; in test [6] (setting [8]), 35%; in test [6] (at 50.0 µM), 17.3%.

On to `O=[N+]([O-])c1ccc2c(c1)/C(=C/c1ccccc1O)c1ccccc1-2`, for which the growth inhibition in test [1] (setting [7]) is 66%; in test [1] (setting [8]) it was 91% (active); in test [1] (at 50.0 µM), 92.7% (active); in test [2] (setting [7]), 81% (active); in test [2] (setting [8]), 93% (active); in test [2] (at 50.0 µM), 90.5% (active). Further, the growth inhibition in test [3] (setting [7]) was 69%; in test [3] (setting [8]) it was 92% (active); in test [3] (at 50.0 µM) it was 88.5% (active); in test [4] (setting [7]), 52%; in test [4] (setting [8]) it was 87% (active); in test [4] (at 50.0 µM) it was 84.3% (active). Moreover, the growth inhibition in test [5] (setting [7]) is 42%; in test [5] (setting [8]) it was 91% (active); in test [5] (at 50.0 µM) it was 92% (active); in test [6] (setting [7]) it was 89% (active); in test [6] (setting [8]) it was 91% (active); in test [6] (at 50.0 µM) it was 90.2% (active).

On to `COc1cc(CCN=Cc2cc(Cl)cc(Cl)c2O)c([N+](=O)[O-])cc1OC`, for which the growth inhibition was 60% in test [1] (setting [7]); 74% (active) in test [1] (setting [8]); 58.8% in test [1] (at 50.0 µM); 42% in test [2] (setting [7]); 55% in test [2] (setting [8]); 69.5% in test [2] (at 50.0 µM). Besides, the growth inhibition is 53% in test [3] (setting [7]); 95% (active) in test [3] (setting [8]); 62.4% in test [3] (at 50.0 µM); 35% in test [4] (setting [7]); 57% in test [4] (setting [8]); 43% in test [4] (at 50.0 µM). For the same molecule, the growth inhibition in test [5] (setting [7]) was 51%; in test [5] (setting [8]) it was 94% (active); in test [5] (at 50.0 µM), 77.7% (active); in test [6] (setting [7]), 64%; in test [6] (setting [8]), 91% (active); in test [6] (at 50.0 µM), 62.6%.

In the case of `CC(C)CCCC(C)C1CCC2(C)C3=CCC4C(C)(CCC(O)C4(C)C)C3=CCC12C` (configuration not stated), the growth inhibition in test [1] (setting [7]) is 0%; in test [1] (setting [8]), 83% (active); in test [1] (at 50.0 µM), 89% (active); in test [2] (setting [7]), -18%; in test [2] (setting [8]), 94% (active); in test [2] (at 50.0 µM), 73% (active). Further, the growth inhibition in test [3] (setting [7]) was 11%; in test [3] (setting [8]), 95% (active); in test [3] (at 50.0 µM) it was 98% (active); in test [4] (setting [7]) it was -8%; in test [4] (setting [8]) it was 84% (active); in test [4] (at 50.0 µM), 97.7% (active). The growth inhibition in test [5] (setting [7]) was -6%; in test [5] (setting [8]), 95% (active); in test [5] (at 50.0 µM) it was 93.3% (active); in test [6] (setting [7]), 21%; in test [6] (setting [8]), 97% (active); in test [6] (at 50.0 µM), 90.8% (active).

`O=C(O)c1cc(C(=O)O)c(C(=O)O)cc1C(=O)O.[NH-]C1CCCC1.[NH-]C1CCCC1.[NH-]C1CCCC1.[NH-]C1CCCC1.[Pt+2].[Pt+2]`: the growth inhibition in test [1] (setting [7]) was 4%; in test [1] (setting [8]), 99% (active); in test [1] (at 50.0 µM), 99.5% (active); in test [2] (setting [7]), 10%; in test [2] (setting [8]) it was 100% (active); in test [2] (at 50.0 µM), 99.6% (active). Besides, the growth inhibition in test [3] (setting [7]) was 15%; in test [3] (setting [8]) it was 99% (active); in test [3] (at 50.0 µM), 99.5% (active); in test [4] (setting [7]), 0%; in test [4] (setting [8]), 99% (active); in test [4] (at 50.0 µM), 99% (active). Moreover, the growth inhibition in test [5] (setting [7]) was -1%; in test [5] (setting [8]), 99% (active); in test [5] (at 50.0 µM), 99% (active); in test [6] (setting [7]) it was 16%; in test [6] (setting [8]) it was 99% (active); in test [6] (at 50.0 µM), 99% (active).

Regarding `CCCCC1C(=S)N(c2ccccc2)N(c2ccccc2)C1=S`, the growth inhibition was 0% in test [1] (setting [7]); -2% in test [1] (setting [8]); 24.1% in test [1] (at 50.0 µM); 2% in test [2] (setting [7]); -13% in test [2] (setting [8]); 40.9% in test [2] (at 50.0 µM). Besides, the growth inhibition in test [3] (setting [7]) was 5%; in test [3] (setting [8]), -14%; in test [3] (at 50.0 µM), 82.8% (active); in test [4] (setting [7]) it was 0%; in test [4] (setting [8]) it was -10%; in test [4] (at 50.0 µM), 8.6%. Besides, the growth inhibition in test [5] (setting [7]) was 3%; in test [5] (setting [8]), -6%; in test [5] (at 50.0 µM), 37%; in test [6] (setting [7]) it was -7%; in test [6] (setting [8]) it was 3%; in test [6] (at 50.0 µM), 60.4%.

As to `CN(C)c1ccc(/C=C2/Oc3ccc(Cl)cc3C2=O)cc1`, the growth inhibition in test [1] (setting [7]) is -2%; in test [1] (setting [8]), 98% (active); in test [1] (at 50.0 µM), 87.8% (active); in test [2] (setting [7]), 25%; in test [2] (setting [8]), 98% (active); in test [2] (at 50.0 µM), 90.7% (active). Besides, the growth inhibition in test [3] (setting [7]) is -5%; in test [3] (setting [8]) it was 97% (active); in test [3] (at 50.0 µM), 89.5% (active); in test [4] (setting [7]) it was 28%; in test [4] (setting [8]) it was 97% (active); in test [4] (at 50.0 µM) it was 89% (active). For the same molecule, the growth inhibition in test [5] (setting [7]) is -24%; in test [5] (setting [8]), 98% (active); in test [5] (at 50.0 µM) it was 89.9% (active); in test [6] (setting [7]), 19%; in test [6] (setting [8]), 97% (active); in test [6] (at 50.0 µM), 86% (active).
